High-throughput results from PubChem.
CFTR F508del cor – correctors of CFTR F508del function in bronchial epithelial cells | CFBE cells, YFP halide quenching; stimulated with forskolin plus potentiator P3; % fluorescence drop versus neutral controls | activity (quench increase), % at 7.58 µM | 0.36% of 350,000 active | AID 720511;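 active means mean added fluorescence quench of at least 8% versus neutral control, with both replicates also reaching 8%; inconclusive means only one of the mean or replicate conditions met; inactive means mean below 8% and not both replicates reaching 8%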;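 further: cells transiently co-express mutant CFTR-F508del with the halide-sensitive YFP; corrector assay measuring rescue of mutant channel to the surface after 24 h compound exposure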
HIV Env fusion – HIV envelope-mediated fusion inhibition. inhibition, % at 12.3 µM. 1.1% of 360,000 active. HeLa-JRFL Env/CEM21 cell fusion, luciferase;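 active means mean replicate inhibition score of at least 50 and every replicate individually at or above 50; inconclusive means only one of the two criteria met; inactive means mean below 50 and not all replicates reaching 50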;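 further: 0% = plate neutral controls and 100% = maraviroc near 300 nM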
PAX8 reporter – lowers PAX8-driven luciferase in RMG-I cells; AID 652154; 1.2% of 360,000 active; inhibition, % at 12.6 µM; RMG-I TPO-luciferase reporter, SteadyGlo, 24 h;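 active means mean replicate inhibition at least 60% with every replicate also reaching 60%; inconclusive means only one of the two criteria is met; inactive means mean below 60% and not all replicates reaching 60%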;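 further: luciferase light reporting Pax8 driven TPO promoter activity; plate controls were median of neutral control wells for no effect and mitoxantrone controls for full effect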
INS-1E GSIS act – primary screen for activators of insulin secretion dependent on glucose, INS-1E cells, GLuc reporter luminescence; activation, % at 16.6 µM; 0.61% of 370,000 active; INS-1E GLuc reporter insulin secretion, 2-3 h;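 active means lowest replicate activation of at least 40%, so every replicate reaches that level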;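 further: 0% = median of neutral control wells and 100% = median of IBMX positive control wells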
PGC1a acetyl inh – modulators of PGC1a acetylation; inhibition, % at 15.6 µM; U2OS PGC1a acetylation, AlphaScreen anti-acetyl-lysine; with virally co-expressed GCN5 acetyltransferase; AID 651687; 0.17% of 350,000 active;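 active means every replicate shows inhibition of at least 40%; inconclusive means mean inhibition at least 40% but some replicate below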;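 further: 0% = neutral control wells and 100% = positive control wells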
EWS-Fli block – inhibitors of EWS/Fli oncoprotein transcriptional activity; A673 NR0B1-luciferase reporter, viability-normalised; inhibition, % at 12.6 µM; 0.67% of 350,000 active; AID 651661;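 active means mean inhibition of at least 50% after viability correction, with every replicate also passing that limit; inconclusive means mean reaches 50% but only one of two replicates passes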;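 further: firefly luciferase signal divided by Alamar Blue viability fluorescence both relative to DMSO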
Starred values were filed as active, the others as inactive; ? = inconclusive; · = no result shown; [ ] = another dose, or the depositor's remark. This is a sample that favours compounds with a hit; in the whole collection about 2.7% have one here.

SMILES | CFTR F508del cor | HIV Env fusion | PAX8 reporter | INS-1E GSIS act | PGC1a acetyl inh | EWS-Fli block
C[C@H](NC(=O)C[C@H]1C[C@@H]2c3cc(NC(=O)CN(C)C)ccc3O[C@@H]2[C@@H](CO)O1)c1ccccc1 | 1 | -11[16.7 µM] | -9 | 7 | -5 | -6
COc1ccc(S(=O)(=O)N(C)C[C@H]2OCCCC[C@H](C)Oc3ccc(NC(=O)Nc4ccccc4)cc3C(=O)N([C@@H](C)CO)C[C@H]2C)cc1 | 4 | 1[16.7 µM] | 16 | 12 | -8 | -5
CCOC(=O)C1=C(COC(=O)c2cccs2)NC(=O)NC1C (configuration not stated) | -1 | · | -6 | 59* | · | 0
O=C(Nc1ccc(C(=O)N2CCCC2)cc1)C1CCCC1 | 5 | -10 | -9 | 5 | 11 | -17
Cc1ccc(S(=O)(=O)N(C)C[C@H]2OCCCC[C@H](C)Oc3ccc(NC(=O)Nc4ccccc4)cc3C(=O)N([C@@H](C)CO)C[C@@H]2C)cc1 | -4 | 5[16.7 µM] | · | -4 | -13 | 11
Cc1c(NC(=S)N/C(=N/S(=O)(=O)c2ccccc2)c2ccccc2)c(=O)n(-c2ccccc2)n1C | 1 | 14 | 2 | 44* | 1 | -9
CN(C)C(=O)C[C@@H]1CC[C@@H]2[C@H](COC[C@H](O)CN2C(=O)c2ccncc2)O1 | -2 | -29[16.7 µM] | -10 | 14 | 2 | -5
COc1ccc(Cl)cc1C(=O)NNC(=S)NC(=O)c1cc(-c2ccc(Cl)cc2)nc2ccccc12 | · | 94* | · | · | 3 | ·
C[C@@H]1CN([C@H](C)CO)C(=O)c2cc(/C=C/c3ccccc3)cnc2O[C@@H]1CN(C)S(=O)(=O)c1cccs1 | -2 | 12[16.7 µM] | · | -11 | 0 | -6
CN(Cc1cccc(C(F)(F)F)c1)C(=O)C1CCC(=O)N(CC2CCCCC2)C1 (configuration not stated) | 2 | 15 | -6 | -28 | · | 3
CC(C)NC(=O)N(C)C[C@@H]1OCCCC[C@@H](C)Oc2ccc(NC(=O)Nc3ccc(C(F)(F)F)cc3)cc2C(=O)N([C@@H](C)CO)C[C@H]1C | 3 | · | 49 | -1 | 9 | -5
N#CCCCC#Cc1ccc2c(c1)COc1c3ccccc3nn1-2 | 2 | -70 | 32 | · | · | 67*
O=C(N/N=C/c1cc(Br)cc(Cl)c1O)c1ccc2c(c1)OCO2 | 12* | 19 | 14 | · | 16 | -5
C=C(CN(C)C)C(=O)c1ccc(C)cc1C | 0 | -5 | 85* | -32 | -72 | 73*
COc1ccc(/C=N\NC(=O)c2ccccc2OC)cc1COc1c(F)c(F)c(F)c(F)c1F | 4 | 10 | 64* | -5 | · | 12
Cc1noc(C)c1NC(=O)N(C)C[C@@H]1Oc2ccc(NS(=O)(=O)c3c(C)noc3C)cc2C(=O)N([C@@H](C)CO)C[C@H]1C | -1 | -12[16.7 µM] | · | 10 | -1 | -10
CCCN(C(=O)CCc1cn(CCC)c2ccccc12)c1ccc(Oc2cccnc2)cc1 | -1 | 70* | -22 | -22 | · | -34
O=C(Nc1cccc(C2=NCCN2)c1)Nc1cccc(C2=NCCN2)c1 | 8.3* | 12 | 99* | · | 1 | -10
C[C@H](O)C#Cc1ccc2c(c1)O[C@@H](CN(C)C(=O)CN(C)C)[C@H](C)CN([C@H](C)CO)S2(=O)=O | 1 | -16[16.7 µM] | · | 8 | 13 | -5
O=C(NCc1cc(F)cc(F)c1)[C@@H]1[C@@H](CO)[C@@H]2Cn3c(cccc3=O)[C@H]1N2C(=O)c1cnccn1 | · | 4[16.7 µM] | · | 15 | · | -2
COc1ccc(NC(=O)N(C)C[C@@H]2Oc3ccc(NC(=O)NC4CCCCC4)cc3C(=O)N([C@@H](C)CO)C[C@H]2C)cc1 | 0 | 1[16.7 µM] | -18 | -1 | -6 | -4
O=C(Nc1ccccc1F)N[C@@H]1CC[C@H](CCNS(=O)(=O)c2ccccc2)O[C@H]1CO | -2 | -12[16.7 µM] | -7 | -1 | 1 | -3
O=S(=O)(c1ccccc1F)N1CCCCN2[C@H](CO)[C@H](c3ccc(-c4ccncc4)cc3)[C@H]2C1 | 0 | · | -8 | -7 | -9 | 12
CNC[C@H]1Oc2ccc(NC(=O)Cc3ccccc3)cc2C(=O)N([C@H](C)CO)C[C@@H]1C | -2 | 2[16.7 µM] | 21 | -4 | 1 | 2
CN1CCN(C(=O)C[C@@H]2CC[C@H]3[C@@H](COC[C@H](O)CN3C(=O)C3CC3)O2)CC1 | -1 | · | 0 | 6 | -2 | 0
SMILES | CFTR F508del cor | HIV Env fusion | PAX8 reporter | INS-1E GSIS act | PGC1a acetyl inh | EWS-Fli block
CCN1C(=O)C(=Cc2cccc(OC)c2Oc2ccc([N+](=O)[O-])cc2[N+](=O)[O-])SC1=S | -1 | -363 | 38 | 0 | 1 | 58*
CCN1C(=O)[C@H]2[C@@H](c3ccc(C)cc3)N3C(=O)N(c4cccc(Cl)c4)C(=O)[C@@]3(Cc3ccccc3)[C@H]2C1=O | 2 | 0 | 9 | -4 | · | 1
Cc1noc(/C=C/N(C)C)c1S(=O)(=O)N(C)CC(=O)NC1CCCCC1 | · | · | · | · | 43* | ·
NC(Cc1ccc(C(F)(F)F)cc1)c1csc(NC(=O)NCCc2ccccc2)n1 (configuration not stated) | -2 | 66* | -47 | 5 | 6 | ?
S=C(NCc1ccco1)N1CCN(c2nc(-c3ccc(Cl)cc3)cs2)CC1 | -1 | 24 | 7 | 7 | -18 | 0
CCc1cc(C(=O)N/N=C/c2ccc(O)cc2O)c2ccccc2n1 | ? | 32 | 67* | -11 | · | ·
COc1ccc(S(=O)(=O)N2CC[C@H]3[C@H](CO)Nc4ccc(-c5cccc(C#N)c5)cc4[C@H]32)cc1 | 2 | · | 31 | 3 | -13 | -3
COc1ccc(-c2nc(CCl)cs2)cc1OC | 1 | -13 | -22 | 62* | · | 0
Cc1ccc(S(=O)(=O)N(C(=O)c2ccncc2)c2ccc(OC(=O)c3ccncc3)cc2)c(C)c1 | · | 1 | 19 | 1 | · | 13
Cc1nc2scc(C)n2c(=O)c1S(=O)(=O)Nc1ccc(OC(F)(F)F)cc1 | -2 | 55* | -11 | -36 | -6 | 3
c1ccc2c(c1)OCC(CNc1ncnc3sccc13)O2 (configuration not stated) | · | 57* | -5 | -39 | · | ·
CCCCCC[N+](C)(C)CCSSCC[N+](C)(C)CCCCCC | 3 | -2 | 15 | 6 | -2 | 7
C[C@H]1CN([C@@H](C)CO)C(=O)c2cc(C3=CCCC3)cnc2O[C@H]1CN(C)C(=O)C1CC1 | -2 | -10[16.7 µM] | · | 7 | 1 | -9
CCOC(=O)c1c[nH]c(=S)n(-c2ccccc2)c1=O | 3 | -19 | -12 | -1 | -17 | 12
COc1ccc(-c2c(C)nn3c(C(F)(F)F)cc(C)nc23)cc1 | · | 87* | -12 | · | -5 | -4
